The source of these data is PubChem BioAssay AID686978 (National Center for Advancing Translational Sciences (NCATS), 2013).

Where “and” joins values, the source holds several entries; their conditions need not be identical. Equal entries are not always repeated. The campaign covered roughly 420,000 compounds. About 64,000 (15%) were called active. About 27% were inconclusive and are not listed. Calls follow the shape of the dose curve; as a rule, active = well fitted inhibition curve with a large enough effect; inconclusive = small, poorly fitted or top-dose-only effect; inactive = flat fitted curve, though single readings scatter. The list is a sample of the results. Where a call stands in place of a potency, no number is given. Where a structure was tested more than once in an assay, its records may differ in their call.
Potency is read from the fitted curve at half-maximal effect.

The assay is described as follows: qHTS for Inhibitors of human tyrosyl-DNA phosphodiesterase 1 (TDP1): qHTS in cells in absence of CPT. Also: nearly all actives have a fitted effect of over 55% in size. Conditions: DT40 Tdp1-/- hTDP1 cells, no CPT, ATP luminescence, 48 h; activity change, negative = growth inhibition: at 46.2 µM (top of the series). In short, it runs like this:
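Luminescent ATP content (CellTiter-Glo) served as the growth readout. Knockout chicken DT40 cells expressing human TDP1 were exposed to compounds without camptothecin for a minimum 48 hr at 37 °C.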
Background: In qHTS, concentration-response curves come from the screen itself.
In the case of `CCOC(=O)c1ccc(NC(=O)C2CC(=O)Nc3nc4ccccc4n32)cc1` (configuration not stated), the Potency entry was “inactive”. For the compound `Cc1cc(C)n2c(Nc3c(C)cccc3C)c(CCc3ccccc3)nc2n1`, the Potency is 16.4 µM (active). `Cc1cc(/C=C2/C(=N)N3C(=NC2=O)SN=C3S(C)(=O)=O)c(C)n1-c1ccccc1`: the Potency result was “inactive”. With `COc1cccc(Oc2ccc(N)cc2)c1`, the Potency result is “inactive”. Take `COc1ccc(CCNC(=O)COC(=O)c2ccc[nH]c2=O)cc1`: the Potency result was “inactive”. As for `COc1ccc(OC)c(S(=O)(=O)Nc2c(C)nn(C)c2C)c1`, the Potency result is “inactive”. In the case of `CCCN1C2CCCC1CC(NC(=O)c1cccc(OC)c1)C2` (configuration not stated), the Potency entry is “inactive”. As for `O=C(CSc1nnc(CN2CCCC2)n1-c1ccc(F)cc1)c1ccc2c(c1)OCO2`, the figure is 20.6 µM (active); as for `Cc1ccccc1NC(=O)c1cnn(-c2ccccc2)c1NC(=O)c1ccco1`, “inactive”. With `COc1ccccc1NC(=O)C(CC(=O)O)Cc1cc(C)cc(C)c1` (configuration not stated) the entry was “inactive”.

Turning to `COc1ccccc1CNS(=O)(=O)c1ccc2c(c1)NC(=O)CS2`, the Potency entry was “inactive”. `O=C1CC(=O)Nc2cc(S(=O)(=O)N3CCN(c4cccc(C(F)(F)F)c4)CC3)ccc2N1`: the Potency entry is “inactive”.

In the case of `Cc1cc(C(C)(C)C)cc(C)c1N`, the Potency entry was “inactive”. With `O=c1c2cc([N+](=O)[O-])ccc2nc2n1CCC2` the entry was “inactive”. As for `CCc1cc2c(NC(Cc3ccccc3)C(=O)O)ncnc2s1` (configuration not stated), the Potency result is “inactive”. With `CCOc1ccc(C2C(C(=O)O)c3ccccc3C(=O)N2CCN2CCOCC2)cc1` (configuration not stated) the entry was “inactive”; with `COc1ccc(NC(=O)NC(C)c2c(-n3cccc3)sc(C)c2C)cc1OC` (configuration not stated), 16.4 µM (active).

For `CCOc1ccc(NS(=O)(=O)c2ccc(C(=O)NCC(c3ccccc3OC)N3CCCC3)cc2)cc1` (configuration not stated), the Potency was 18.4 µM (active). With `Nc1cccc(CCc2nc3ccccc3[nH]2)c1` the entry was “inactive”; with `Cc1cc(C)cc(NC(=O)CSc2ccccc2)c1`, “inactive”; with `CC(=O)C(CC(=O)N1CCCC1)C(=O)Nc1ccc(Cl)cc1` (configuration not stated), “inactive”. With `COC(=O)CSc1nnc(NC(=O)CCc2ccccc2)s1`, the Potency result is “inactive”. As to `COc1ccc(-c2cc(=O)oc3cc(OCC(=O)N(C)C4CCS(=O)(=O)C4)ccc23)cc1` (configuration not stated), the Potency result is “inactive”.

Take `CC1CN(C2CCN(C(=O)COc3ccccc3)CC2)CC(C)O1` (configuration not stated): the Potency entry is “inactive”. As for `CC(C)CCNC(=O)CC1C(=O)N(Cc2ccccc2)C(C)c2nc3ccccc3n21` (configuration not stated), the Potency result is “inactive”. As for `CCN(CC)C(=O)CSc1nnc(-c2ccc(S(=O)(=O)NCc3ccccc3Cl)cc2)o1`, the entry is “inactive”.

Turning to `O=C(/C=C/c1cccs1)NCc1cccnc1`, the Potency entry is “inactive”. As for `CCCNC(=O)C1(C)CCCN(Cc2c(C)nn(-c3ccccc3)c2C)C1` (configuration not stated), the entry is “inactive”; as for `CN(C)c1ccc(/C=N/NC(=O)C(O)c2ccc(Br)cc2)cc1` (configuration not stated), “inactive”. Regarding `CCc1ccc(OCC(=O)OC(C)C(=O)NC2CC2)cc1` (configuration not stated), the Potency result was “inactive”. With `Cc1cc(Br)ccc1NC(=O)CCCOc1cc(=O)n(C)c2ccccc12` the figure was 25.9 µM (active). `Cc1cccc(C(=O)Nc2ccc(CC(=O)O)cc2)c1`: the Potency entry is “inactive”.

For `CCOCCCN1C(=O)C2C(C(=O)Nc3ccc(OCC)cc3)C3C=CC2(O3)C1C(=O)NC1CCCCC1` (configuration not stated), the Potency entry is “inactive”. For `Cc1cc(C)c2oc(C(=O)Nc3ccc(S(=O)(=O)Nc4nccc(C)n4)cc3)cc(=O)c2c1`, the Potency result is “inactive”. With `CC(C)N1C(=O)N(c2ccccc2)C(C)(O)CC1(C)C` (configuration not stated) the entry was “inactive”; with `Cn1c(SCC(=O)Nc2cccc(O)c2)nnc1-c1ccc(S(=O)(=O)N2CCOCC2)cc1`, “inactive”; with `CC(C)=CCN1CCC2(CCc3ccccc32)CC1`, 20.6 µM (active). In the case of `O=C(Nc1cccc(Cl)c1)c1cc(S(=O)(=O)N2CCCCC2)c[nH]1`, the Potency result was “inactive”. With `O=Cc1cn(-c2ccccc2)nc1-c1ccccn1`, the Potency result is “inactive”. As to `Cc1cccc(-n2cnc(C(=O)NNC(=S)Nc3ccccc3)c2)n1`, the Potency is 23.1 µM (active). As for `CC(C)CC(=O)Nc1nnc(S(=O)(=O)N(C)c2ccc(Cl)cc2)s1`, the Potency result was “inactive and 326 nM (active)”. As for `O=C(O)c1cccc(NC(=O)c2cc(-c3cccc(Cl)c3)nc3ccccc23)c1`, the entry is “inactive”; as for `COC(=O)/C=C\C(=O)Nc1cccc([N+](=O)[O-])c1`, 2.06 µM (active).

In the case of `CS(=O)(=O)N1CCc2cc(C(=O)Nc3ccccc3)ccc21`, the Potency result was “inactive”.

Turning to `Cc1ccc(NC(=O)CSc2nnc(COc3ccccc3C)o2)cc1`, the Potency result was “inactive”.

For `CCCS(=O)(=O)Nc1cccc(-c2cn3ccsc3n2)c1`, the Potency is 25.9 µM (active). With `COc1ccc(/C=N/NC(=O)CNC(=O)c2ccc(S(=O)(=O)N3CCCC3)cc2)c(OC)c1` the entry was “inactive”.

Consider `O=C(COC(=O)c1ccccn1)NNC(=O)c1ccc([N+](=O)[O-])cc1`, for which the Potency entry was “inactive”. For `COc1ccc(CCNC(=O)c2ccco2)cc1`, the Potency entry was “inactive”. `O=C(c1cccc(N2CCCC2=O)c1)N1CCOCC1`: the Potency entry is “inactive”. `Cc1ccc(Cl)cc1NC(=O)NC1COc2ccccc2C1` (configuration not stated): the Potency result was “inactive”. As for `CCSc1sc(CC)cc1C=O`, the entry is “inactive”. With `COc1ccc(-c2noc(-c3ccc(C)cc3)n2)cc1` the entry was “inactive”; with `CN(C(=O)c1cccc(OC2CCN(S(=O)(=O)N(C)C)CC2)c1)C1CCOC1` (configuration not stated), “inactive”. In the case of `COc1ccc(C)cc1NC(=O)CSc1cccc[n+]1[O-]`, the Potency result is “inactive”. As for `Cc1cc(NC(=O)CSc2nnnn2-c2ccc(F)cc2)no1`, the entry is “inactive”. With `COc1ccc(C)cc1N(C)C(=O)c1coc(=O)c2ccccc12`, the Potency entry was “inactive”. Take `Cc1ccc(OCCNC(=O)CNC(=O)c2ccc(C)c(C)c2)cc1`: the Potency result was “inactive”. Consider `O=C(COc1ccc(Br)cc1)OCC(=O)c1ccc[nH]1`, for which the Potency result is “inactive”. As for `COc1ccc(OC)c(C(=O)NC2CCCc3c2cnn3-c2cc(C)cc(C)c2)c1` (configuration not stated), the figure is 16.4 µM (active); as for `CC(OC(=O)c1cc2ccccc2[nH]1)C(=O)N(C)c1ccccc1` (configuration not stated), “inactive”; as for `COc1ccccc1/C=C/C(=O)NC(=S)N1CCOCC1`, “inactive”. For `CCC(C)C(CO)NC(=O)/C=C/[C@H]1O[C@@H](n2cnc3c(NC(=O)c4ccccc4)ncnc32)[C@H](O)[C@@H]1O` (some centres not stated), the Potency result was “inactive”.

Turning to `CC(C)C12CN3CC(C(C)C)(CN(C1)C3c1ccc(OCc3ccccc3)cc1)C2=O` (configuration not stated), the Potency result is “inactive”.

For `COc1ccc(C(=O)Nc2cccc(NC(=O)c3ccc(OC)cc3OC)n2)c(OC)c1`, the Potency is 2.59 µM (active). Consider `CN(CC(=O)Nc1ccccc1F)CC(=O)Nc1ccccc1Br`, for which the Potency result was “inactive”. Turning to `CCNC(=O)c1ccc(OCC(=O)Nc2ccc(F)cc2)c(OC)c1`, the Potency entry was “inactive”.
